# Source: PubChem BioAssay
# Most compounds without a hit are left out; they make up all but 2.4% or so of the library.
# AmpC nodet inh: AmpC beta-lactamase inhibition, detergent-free assay. Potency, µM (titrated, usually from 28.7 µM), for inactives: at the top dose activity change, negative = inhibition. 71,000 tested, 1.8% active. AmpC nitrocefin hydrolysis, absorbance 480 nm, no detergent; further: % of control where 0% means no effect
# Target sequence (P00811 whole entry, looked up): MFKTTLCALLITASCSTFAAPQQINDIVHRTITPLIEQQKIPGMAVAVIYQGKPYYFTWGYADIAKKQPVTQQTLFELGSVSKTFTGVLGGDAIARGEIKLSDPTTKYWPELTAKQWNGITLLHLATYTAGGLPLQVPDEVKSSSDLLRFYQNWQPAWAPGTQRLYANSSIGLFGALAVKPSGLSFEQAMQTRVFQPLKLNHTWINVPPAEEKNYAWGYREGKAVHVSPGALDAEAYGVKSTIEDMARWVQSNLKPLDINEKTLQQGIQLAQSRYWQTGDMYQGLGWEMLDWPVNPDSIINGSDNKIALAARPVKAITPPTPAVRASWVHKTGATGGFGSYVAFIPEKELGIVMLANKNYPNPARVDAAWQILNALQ
#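 Enzyme, pH 7.0 phosphate. Compound titrations were pre-incubated with AmpC for 15 min at room temperature before nitrocefin (stock 800 uM) addition; product formation was recorded at 480 nm every 20 s for 4 min.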
# Anthrax LT inh: anthrax lethal toxin internalization inhibition; Cells, anthrax lethal toxin internalization, FRET ratio (460/530); Potency, µM (series often up to 40 µM), for inactives: at the highest dose activity change, negative = inhibition, actives largely listed as inhibitors; 70,000 tested, 0.67% active; AID 912; further: on the % scale 0 is the no-effect control and ±100 the full control effect; nearly all actives have a fitted effect of over 50% in size
# AmpC det inh: AmpC beta-lactamase inhibition, detergent assay | P00811 | purified AmpC, nitrocefin hydrolysis with detergent | Potency, µM (highest dose often 28.7 µM), inactives show top-dose activity change, negative = inhibition | 71,000 tested, 0.09% active; active means well fitted curve in the direction sought with a large enough effect; inconclusive means small, poorly fitted or top-dose-only effect; further: on the % scale 0 is the no-effect control and ±100 the full control effect
#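 E. coli AmpC (5.3 nM) in 20 mM phosphate pH 7.0 with 0.01% Triton X-100, preincubated 15 min RT with compound; nitrocefin (2 uL of 800 uM stock) hydrolysis followed by 480 nm absorbance every 20 s over 4 min.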
# Prx2 Sm inh: inhibitors of Schistosoma mansoni peroxiredoxin 2 | S. mansoni Prx2 activity coupled to TGR/GSH (TGR is thioredoxin glutathione reductase), NADPH fluorescence loss, qHTS | Potency, µM | 65,000 tested, 0.07% active | AID 448
#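 Prx2 activity was followed as the loss of NADPH fluorescence (ex 365/em 450 nm), read every 30 sec for 8 min after H2O2 start. The enzyme mix (50 nM Prx2, 25 nM TGR, GSH, NADPH; pH 7.4 phosphate buffer) was incubated with compound for 15 min at room temperature first.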
# The depositor's hits bear a star; u = inconclusive; x = no result given; [ ] = another dose, or the depositor's remark. Unless noted, the call rests on the fitted dose curve. Potency means the concentration at half of the fitted maximal effect.
SMILES,AmpC nodet inh,Anthrax LT inh,AmpC det inh,Prx2 Sm inh
Cc1cccc(C)c1NC(=O)c1c(-c2ccccc2)noc1C,2%,-18%,13%,x
Cc1nn(C/C(C#N)=N\O)c(C)[n+]1N,-5%,x,-4%,>57
Cc1ccnc(NC2c3ccccc3C(=O)N2Cc2ccccc2Cl)c1 (stereo not drawn),4µM*[single pt active],-6%,12%,>57
CC(=O)NCCn1c(SCC(=O)c2ccccc2)nc2ccccc2c1=O,82%,-6%,1%,>57
O=C(CSc1nnc(CNC(=O)c2ccco2)o1)c1ccc(Cl)cc1,6%,-23%,-7%,>57
COC(=O)c1cccc(NC(=O)C2COc3ccccc3O2)c1 (stereo not drawn),-16%,x,-2%,>57
Cn1nc(-c2ccc(Cl)cc2)c2cc(C(=O)N3CCN(C(=O)c4ccco4)CC3)sc21,4µM*[single pt active],-10%,13%,x
CCc1nc2ccccc2c(C(=O)OCC(=O)Nc2ccc(S(=O)(=O)N3CCOCC3)cc2)c1C,52%,13µM*,-3%,>57
O=C(Nc1ccc(-c2noc(CCc3ccccc3)n2)cc1)c1cccnc1,98%,10µM*,-3%,>57
CCOc1ccc(-n2c(Cc3cc(=O)[nH]c(=O)[nH]3)nnc2SCC)cc1,3%,-9%,15%,>57
Cc1ccccc1CS(=O)(=O)Cc1ccc(C(=O)NCc2ccccn2)o1,11%,-4%,5%,>57
Cc1nnc(SCC(=O)Nc2nsc(-c3ccccc3)n2)s1,-12%,x,-4%,>57
COc1ccc(NC(=O)CSC2=NC(=O)CC(C)=N2)cc1,2%,-2%,-2%,>57
CCOC(=O)N1CCC(NC(=O)c2ccc(CS(=O)(=O)c3ccc(OC)cc3)o2)CC1,4µM*[single pt active],7%,13%,>57
CCc1cc2cc(C(=O)N3CCN(Cc4ccccc4)CC3)sc2s1,76%,13µM*,1%,x
[C-]#[N+]/C(C#N)=C\c1cc(C(C)(C)C)c(O)c(C(C)(C)C)c1,x,0.1µM*,x,x
COCC(=O)NCc1nc2ccccc2[nH]1,-18%,-4%,-2%,>57
Nc1c(S(=O)(=O)O)cc(S(=O)(=O)O)c2ccc(N=Nc3ccccc3)c(O)c12,-8%[5.75 µM],0%[8 µM],-5%[5.75 µM],>57
O=C(NC1CCCCC1)C1CCN(S(=O)(=O)c2cccc3cccnc23)CC1,3%,-6%,18%,>57
COc1ccccc1S(=O)Cc1ccc(C(=O)NCCc2ccc(Cl)cc2)o1 (stereo not drawn),73%,2.5µM*,11%,>57
Cn1c(C(=O)NCCN2CCN(c3ccccc3F)CC2)cc2c(=O)n(C)c3ccccc3c21,4µM*[single pt active],-6%,16%,>57
Cc1nc2cnc(N(C)C)nc2n(C[C@H]2CCCO2)c1=O,22%,1%,-2%,>57
CCN1CCN(Cc2ccc(NC(=O)Nc3ccccc3Cl)cc2)CC1,4µM*[single pt active],-18%,15%,>57
COc1ccc(C2CC(c3ccco3)n3ncnc3N2)cc1 (stereo not drawn),2.5µM*[single pt active],-10%,8%,>57
CCc1c(C)sc(NC(=O)c2cc(C)on2)c1C#N,-10%,-3%,-3%,>57
SMILES,AmpC nodet inh,Anthrax LT inh,AmpC det inh,Prx2 Sm inh
O=C(/C=C/N1CCOCC1)c1ccc(-c2ccccc2)cc1,13µM*,u,-2%,x
O=C(CN1CCCC1=O)N1CCOCC1,-2%,9%,-2%,>57
CCN(CC)CCNC(=O)c1ccc(CS(=O)(=O)c2ccc(Br)cc2)o1,3.2µM*[single pt active],-26%,9%,>57
Cc1c(NC(=O)c2noc3c2CCc2ccccc2-3)c(=O)n(-c2ccccc2)n1C,4µM*[single pt active],-14%,10%,>57
CCOC(=O)N1CCC(NC(=O)c2ccc3c(c2)N(C)CCS3)CC1,48%,u,0%,>57
CC(C)CNC(=O)c1cccc(NC(=O)c2ccc(NC(=O)c3ccco3)cc2)c1,16µM*[single pt active],-4%,-1%,>57
O=C(Cn1cc2c(n1)CCCC2)Nc1ccccc1Br,4µM*[single pt active],-19%,11%,>57
Cc1cc(Cc2c(C)c(C)c(Cc3cc(C)cc(C(C)(C)C)c3O)c(C)c2C)c(O)c(C(C)(C)C)c1,-7%[5.75 µM],-6%[8 µM],-1%[5.75 µM],>57
COC(=O)c1ccc(C(NC(=O)OCc2ccccc2)/C(C)=C/[C@@H](C)C(=O)NC2CCCCC2)cc1 (stereo partly drawn),52%,2%,10%,x
COc1ccccc1CNC(=O)c1cc2sccc2n1C,16%,u,-1%,>57
O=C(Cn1c(=O)oc2ccccc21)N1CCN(c2ccc(N3CCOCC3)nn2)CC1,2.5µM*[single pt active],2%,12%,>57
NC(=O)NOC[C@@H]1NC(=O)NC1=O,-1%[5.75 µM],u,-6%[5.75 µM],>57
CCOC(=O)N1CCC(Nc2c(NCCCN(C)Cc3ccccc3)c(=O)c2=O)CC1,4µM*[single pt active],6%,15%,>57
Oc1cccc(Nc2nc(NCC3CCCO3)c3ccccc3n2)c1 (stereo not drawn),10µM*,-22%,-1%,>57
Cc1nnc(SCc2nc3ccccc3s2)n1-c1ccccc1,21%,3%,-5%,>57
CCn1cc(C(=O)NCC2CCCO2)c(=O)c2cc(S(=O)(=O)N(C)C)ccc21 (stereo not drawn),4µM*[single pt active],4%,13%,>57
COc1ccc(NC(=O)CC2Oc3ccc(C)cc3NC2=O)cc1 (stereo not drawn),4µM*[single pt active],0%,11%,>57
Cc1ccccc1Cn1c(C(C)O)nc2ccccc21 (stereo not drawn),25%,0%,-1%,>57
O=C1CN(Cc2ccccc2)C(=NCc2ccco2)S1,0%,-21%,1%,>57
O=C(CCC(=O)N1CCC2(CC1)OCCO2)Nc1nnc(C(F)(F)F)s1,3%,7%,-3%,>57
Cn1c(=O)c2c(nc(Oc3ccccn3)n2C)n(C)c1=O,4%,1%,-4%,>57
C=C(C)COc1ccc(-c2n[nH]c(C)c2Oc2ccccc2OC)c(O)c1,-16%,10µM*,6%,>57
CCCC(=O)n1nc(-c2ccco2)nc1SCc1ccccc1,10µM*,-3%,-7%,>57
Cc1ccc(C(=O)O)cc1S(=O)(=O)N1CCSCC1,-8%,0%,-2%,>57
Cc1cccc(NCc2nc(-c3ccccc3)no2)c1,2.5µM*[single pt active],u,10%,>57
SMILES,AmpC nodet inh,Anthrax LT inh,AmpC det inh,Prx2 Sm inh
CC(C)(C)OC(=O)N[C@@H](Cc1ccccc1)c1nnc(S(=O)(=O)Cc2cccc(F)c2)o1,4µM*,10µM*,5µM*,>57
Cn1c(N2CCN(C(=O)Nc3ccc(C(F)(F)F)cc3)CC2)nc2ccccc21,6%,-11%,2%,>57
Cc1ccc(C)c(-n2c(Cc3cc(=O)[nH]c(=O)[nH]3)nnc2SC(C)C)c1,4µM*[single pt active],-5%,13%,>57
COc1ccc(-n2nnnc2S(=O)(=O)CC(=O)N2CCCCC2)cc1,11%,3.2µM*,8%,u
O=C(c1ccccc1)N1CCN(Cc2ccccc2Br)CC1,38%,3%,-5%,>57
O=C(Cc1c[nH]c2ccccc12)Nc1nc2ccccc2[nH]1,7.9µM*,-2%,2%,>57
CCOC(=O)C1CCCN(c2c(NCC3CCCN3CC)c(=O)c2=O)C1 (stereo not drawn),4µM*[single pt active],-11%,11%,>57
